From PubChem BioAssay
MARV entry inh: Marburg virus entry inhibition. Marburg virus pseudotyped entry inhibition, cell reporter. Potency, µM (highest dose often 37.8 µM), inactives show at the top dose activity change, negative = inhibition, hits mostly inhibitors. 300,000 tested, 1.8% active. AID 540276; calls by dose curve; tested in HEK293 cells; note: potency is the fitted concentration of half-maximal effect
FMDV antiviral: foot and mouth disease virus antiviral activity | AID 1159524 | Potency, µM (top dose mostly 57.9 µM), without a hit: at the highest dose activity change, negative = inhibition, most hits filed as inhibitors | FMDV antiviral cell-based qHTS | 410,000 tested, 1.2% active; calls by dose curve; tested in HEK293T cells; note: read-out not given here; potency is the fitted concentration of half-maximal effect; nearly all actives have a fitted effect of over 45% in size
LASV entry inh: blocks Lassa virus binding to or entry into cells; Potency, µM (top dose mostly 37.9 µM), for inactives: at the top dose activity change, negative = inhibition, most hits filed as inhibitors; 300,000 tested, 1.2% active; Lassa virus pseudotype entry inhibition, cell reporter; calls by dose curve; tested in HEK293 cells; note: potency is the fitted concentration of half-maximal effect; nearly all actives have a fitted effect of over 50% in size
HCMV inh: blocks human cytomegalovirus replication. HFF cells, HCMV-luciferase reporter, 72 h; hits give low values. activity change, negative = inhibition, % at 57.5 µM. 410,000 tested, 4.5% active; in the data active = activity change below about -60%; inconclusive = no clear call, values can overlap the other calls; inactive = above about -39%
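Screen run at 2 compound doses on HFFs infected with reporter HCMV, MOI 1 PFU/cell. Luciferase activity from cell lysates at 72 h post infection gave inhibition relative to buffer-only and Salinomycin wells.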
Numbers without * were called inactive; ? = inconclusive; nt = no result given; [ ] = another dose, or the depositor's remark. Rows were chosen to be rich in hits. Some 6.2% of all compounds tested hit in one or more screens of this group. % is set by controls: 0 for no effect and ±100 for the full control effect.

SMILES	MARV entry inh	FMDV antiviral	LASV entry inh	HCMV inh
COC(=O)C1=C(CN2CCc3ccccc32)NC(=O)NC1c1cc(C)ccc1C (stereo unspecified)	-28.1%	-3.1%	?	47.5
COc1cc(/C=C(\C#N)c2nc3ccccc3s2)cc([N+](=O)[O-])c1O	?	-19.9%	0.0%	-62.1*
COc1ccc(-c2oc3ncn(CCN4CCOCC4)c(=N)c3c2-c2ccc(OC)cc2)cc1	16.4µM*	?	?	?
Cc1ccc(NC(=O)C2CC(=O)N(Cc3ccccc3)C2)cc1S(=O)(=O)N1CCCCCC1 (stereo unspecified)	?	?	?	-77.2*
CCOC(=O)c1cnc2ccc(OCC)cc2c1NCc1ccccc1OC	?	17.8µM*	8.91µM*	-69.9*
Cc1ccc(OCC(=O)Nc2ccccc2N2CCCC2)c(C)c1	?	-3.6%	?	-62.5*
COCC(C)NC(=O)c1cc(-c2cccc(OC)c2)on1 (stereo unspecified)	7.7%	40.3%	20.9%	108.5
Cc1cc(C)cc(N=Cc2ccc([N+](=O)[O-])s2)c1	?	0.0%	?	-1.5
O=C(NCc1ccccc1)C1=C[C@H](c2ccccc2)C[C@H](OCc2ccc(CO)cc2)O1	nt	14.4%	nt	-90.7*
OC(CNCc1ccco1)Cn1c2ccccc2c2ccccc21 (stereo unspecified)	16.4µM*	-7.1%	?	56.0
Oc1ccc(Nc2ncnc3scc(-c4ccccc4)c23)cc1	?	?	?	-63.9*
CCn1ncc(C2=NOC(C(=O)NCc3ccccc3)C2)c1C (stereo unspecified)	?	-25.4%	-22.3%	-60.1*
Cc1ccc(OCC(O)C(C)NC(C)C)c2c1CCC2 (stereo unspecified)	15.8µM*	-15.2%	nt	nt
O=C(CCCN1C(=O)c2ccccc2C1=O)Nc1ccc(S(=O)(=O)N2CCOCC2)cc1	0.1%	-18.5%	?	26.1
Cc1cc(C)c2c(CN(Cc3ccccc3)Cc3ccccc3)cc(=O)oc2c1	nt	-9.0%	22.3µM*	?
CSc1nc(Cl)cc(Nc2ccccc2N)n1	?	-8.0%	12.2%	?
FC(F)(F)c1cccc(Cc2noc(CN3CCC(c4ccncc4)CC3)n2)c1	?	-4.2%	?	-80.2*
CCCCCCn1c(SCC(=O)Nc2cc(C)on2)nc2ccccc2c1=O	?	6.9%	?	-62.9*
O=C(Nc1ccc2c(c1)N(S(=O)(=O)c1cccs1)CCC2)c1c(F)cccc1F	?	27.6%	?	-35.6
CCN(C(=O)c1ccc(NC(=O)Cc2ccccc2)cc1)c1ccccc1	3.3%	-17.8%	-24.0%	-67.1*
CC[n+]1ccc(/C=C2\Sc3ccccc3N2CCCS(=O)(=O)[O-])c2ccccc21	29.3%[46.1 µM]	3.3%	2.4%	30.8
CN(C)CCN(Cc1ccccc1)S(=O)(=O)c1ccc(-c2cc(C(F)(F)F)on2)s1	nt	-22.5%	-6.9%[46.1 µM]	-100.0*
COc1ccc(Cc2nnc(N)s2)cc1	11.5%	8.1%	1.2%	51.7
Nc1c(C(=O)N2CCOCC2)sc2nc3c(cc12)CCC3	nt	21.0%	nt	44.0
Cc1cc(C(=O)Nc2sc(C)c(C)c2C#N)c(C)o1	18.5%	26.6%	31.3%	14.8
SMILES	MARV entry inh	FMDV antiviral	LASV entry inh	HCMV inh
CN(C(=O)c1ccc(NC(=O)Cc2ccccc2)cc1)c1ccccc1	25.8%	31.5%	-14.0%	67.4
CN1C(=O)/C(=C/c2ccc(OCc3cccc(F)c3)cc2)NC1=S	?	-24.1%	-5.5%	-13.8
O=C(N[C@@H]1c2ccccc2CC[C@@H]1OCc1ccccc1)c1ccc(-c2ccccc2)cc1	nt	-6.0%	nt	-10.9
COc1cccc(CC2(CO)CCCN(Cc3cc4ccccc4[nH]3)C2)c1 (stereo unspecified)	3.98µM*	-19.1%	?	4.6
Cc1ccc(S(=O)(=O)NCC2CCCO2)cc1 (stereo unspecified)	28.6%	12.8%	10.3%	18.3
CN(C)S(=O)(=O)c1ccc(-c2cn3ccccc3n2)cc1	?	3.4%	-21.8%	3.5
CCc1ccc(C(=O)Nc2ccc(S(=O)(=O)Nc3nc(C)cc(C)n3)cc2)o1	-1.9%	20.0%	-1.9%	4.3
O=C(COCc1cc(-c2ccco2)on1)Nc1ccc(OC(F)(F)F)cc1	nt	-15.8%	-4.6%[46.1 µM]	0.1
O=C(CN1CCCC1c1cccs1)N1CCN(S(=O)(=O)c2ccccc2)CC1 (stereo unspecified)	5.0%	-23.4%	16.0%	-22.6
